According to PubChem BioAssay AID602144 (Vanderbilt Specialized Chemistry Center, 2011):
A number with no mark means an inactive call. Active and inactive are the calls of the source. Cut-off read from the data, not from the text of the source: active = remaining activity below about 50%; inactive = the rest.

Target: Phospholipase D1 (Homo sapiens) (UniProt Q13393)
Assay: PLD1 inhibitors in cells, Calu-1 cells, single concentration (AID 602144);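 note: tested at 200 nM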
Conditions: cellular PLD1 activity, hits give low values

Chain of Phospholipase D1 (Homo sapiens) (Q13393 whole entry, looked up): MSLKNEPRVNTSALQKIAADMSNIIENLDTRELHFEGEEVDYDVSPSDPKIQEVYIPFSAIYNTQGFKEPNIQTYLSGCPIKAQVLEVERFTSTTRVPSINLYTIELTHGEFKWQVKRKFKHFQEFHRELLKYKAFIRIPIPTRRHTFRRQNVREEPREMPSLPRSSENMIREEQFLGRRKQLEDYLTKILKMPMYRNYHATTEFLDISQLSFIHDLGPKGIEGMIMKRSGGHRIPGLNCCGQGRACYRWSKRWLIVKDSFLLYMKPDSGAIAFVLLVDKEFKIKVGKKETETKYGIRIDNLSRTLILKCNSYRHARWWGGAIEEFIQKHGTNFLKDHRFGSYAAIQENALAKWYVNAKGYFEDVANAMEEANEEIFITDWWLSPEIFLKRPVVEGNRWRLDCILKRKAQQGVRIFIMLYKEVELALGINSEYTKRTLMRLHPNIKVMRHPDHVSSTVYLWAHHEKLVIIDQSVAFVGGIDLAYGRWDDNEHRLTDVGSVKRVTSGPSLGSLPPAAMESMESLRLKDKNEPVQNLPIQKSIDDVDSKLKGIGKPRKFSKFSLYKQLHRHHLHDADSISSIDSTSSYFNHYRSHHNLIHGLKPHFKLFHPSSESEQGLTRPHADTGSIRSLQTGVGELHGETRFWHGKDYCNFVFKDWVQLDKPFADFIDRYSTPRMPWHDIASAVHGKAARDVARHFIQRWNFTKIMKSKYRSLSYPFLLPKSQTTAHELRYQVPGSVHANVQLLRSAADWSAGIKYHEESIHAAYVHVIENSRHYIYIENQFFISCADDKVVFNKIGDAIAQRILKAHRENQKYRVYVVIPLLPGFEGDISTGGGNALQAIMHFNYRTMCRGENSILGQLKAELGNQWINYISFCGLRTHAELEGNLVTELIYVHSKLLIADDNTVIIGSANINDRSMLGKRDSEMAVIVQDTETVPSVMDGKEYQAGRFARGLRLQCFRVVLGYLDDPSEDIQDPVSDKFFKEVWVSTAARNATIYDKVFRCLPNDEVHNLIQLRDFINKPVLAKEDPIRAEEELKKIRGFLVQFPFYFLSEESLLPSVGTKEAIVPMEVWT
Chain of Phospholipase D1 (Homo sapiens) (Q13393 whole entry, looked up): as above

Row | SMILES | remaining activity
1 | Cn1c(C(=O)NCCN2CCN(c3ccncc3)CC2)cc2ccccc21 | 188%
2 | COc1ccc(S(=O)(=O)NCCN2CCC(n3c(=O)[nH]c4ccccc43)CC2)cc1OC | 115%
3 | C[C@@H](CN1CCC(n2c(=O)[nH]c3cc(I)ccc32)CC1)NC(=O)c1ccc2ccccc2c1 | 20.1% (active)
4 | Cc1ccc(C(=O)N[C@@H](C)CN2CCC(n3c(=O)[nH]c4c(F)cccc43)CC2)cc1 | 40.7% (active)
5 | O=C(NCCN1CCN(c2ccccn2)CC1)c1ccc(C(F)(F)F)cc1 | 152%
6 | O=C(NCCN1CCC(C(=O)NCC2CC2)CC1)c1ccc2ccccc2c1 | 106%
7 | COc1cccc(N2CCN(CCNC(=O)c3ccc(C(F)(F)F)cc3)CC2)c1 | 102%
8 | Cn1c(C2CCN(CCN)CC2)nc2ccccc21 (tested in a mixture with another compound) | 75%
9 | CN1CCC2(CCN(CCNC(=O)c3ccc4ccccc4c3)CC2)C1=O | 120%
10 | O=C(NCCN1CCC(n2nnc3ccccc32)CC1)c1ccc2ccccc2c1 | 19.1% (active)
11 | O=C(NCCN1CCC(n2c(=O)[nH]c3ccccc32)CC1)N1c2ccccc2Sc2ccccc21 | 89.7%
12 | O=C1c2ccccc2C(=O)N1CCCNc1cccc(F)c1 | 166%
13 | O=c1[nH]c2ccccc2n1C1CCN(CCNC(=S)Nc2ccc(Cl)c(Cl)c2)CC1 | 170%
14 | CC(C(=O)NCCN1CCN(c2ccncc2)CC1)(c1ccccc1)c1ccccc1 | 204%
15 | O=C(NCCN1CCC2(CC1)CCN(c1ccccc1)C2=O)c1cnc2ccccc2c1 | 109%
16 | Cc1ccc(S(=O)(=O)NCCN2CCC(n3c(=O)[nH]c4ccccc43)CC2)cc1 | 104%
17 | O=C(NCCN1CCC(n2c(=O)[nH]c3ccccc32)CC1)C1(c2ccccc2)CCC1 | 127%
18 | C[C@@H](CN1CC=C(n2c(=O)[nH]c3ccccc32)CC1)NC(=O)c1ccc2ccccc2c1 | 0.0151% (active)
19 | O=C(NCCN1CCC(n2c(=O)[nH]c3ccc(F)cc32)CC1)c1ccc(Cl)c(Cl)c1 | 0% (active)
20 | O=C(NCCN1CCC(n2c(=O)[nH]c3ccccc32)CC1)NC(c1ccccc1)c1ccccc1 | 146%

Row | SMILES | remaining activity
21 | O=C(NCCN1CCC(C(=O)NCc2ccc(Cl)cc2)CC1)c1ccc2ccccc2c1 | 99.2%
22 | O=C(NCCN1CCC(n2nnc3ccccc32)CC1)C1CC1c1ccccc1 (stereo not given) | 52.7%
23 | O=C(NCCN1CCC(n2c(=O)[nH]c3ccccc32)CC1)c1cnc2ccccc2n1 | 83.7%
24 | O=C(NCCN1CCC(n2c(=O)[nH]c3ccccc32)CC1)c1cc(-c2ccccc2)no1 | 62.9%
25 | C=CCCCCCCCCC(=O)NCCN1CCC(n2c(=O)[nH]c3ccccc32)CC1 | 81.3%
26 | C[C@@H](CN1CCC(n2c(=O)[nH]c3ccccc32)CC1)NC(=O)c1cc2cc(F)ccc2[nH]1 | 30.1% (active)
27 | O=C(NCCN1CCN(c2ccncc2)CC1)c1cc2ccccc2s1 | 147%
28 | C[C@H](CN1CCC2(CC1)CNCc1ccccc12)NC(=O)c1ccc2ccccc2c1 | 126%
29 | O=C(NCCN1CCC(n2c(=O)[nH]c3ccccc32)CC1)c1ccc(-c2ccccc2)o1 | 38.7% (active)
30 | Cc1cccc(NC(=O)NCCN2CCC(n3c(=O)[nH]c4ccccc43)CC2)c1 | 67.6%
31 | O=C(NCCN1CCC(n2c(=O)[nH]c3ccccc32)CC1)c1ccc2ccc3c4c2c1CC=C4CC=C3 | 95.6%
32 | O=c1[nH]c2ccccc2n1C1CCN(CCNS(=O)(=O)c2ccccc2Br)CC1 | 112%
33 | O=C(NCCN1CCN(c2ccncc2)CC1)c1ccc(F)cc1O | 152%
34 | O=C1c2ccccc2C(=O)N1CCCN1CCC(n2c(=O)[nH]c3cc(Cl)ccc32)CC1 | 67.5%
35 | O=C(NCCN1CCC(n2nnc3ccccc32)CC1)c1cnc2ccccc2c1 | 79.2%
36 | O=C(NCCN1CCN(c2ccncc2)CC1)c1ccc(Cl)cc1 | 121%
37 | COc1cccc(N2CCN(CCNC(=O)c3ccc(C)cc3)CC2)c1 | 84.8%
38 | C[C@@H](CN1CCC(n2c(=O)[nH]c3cc(I)ccc32)CC1)NC(=O)c1ccc(Cl)cc1 | 15.5% (active)
39 | O=C(NCCN1CCC(n2c(=O)[nH]c3ccccc32)CC1)c1cnccn1 | 76.7%
40 | O=C(CCc1ccccc1)NCCN1CCC(n2c(=O)[nH]c3ccccc32)CC1 | 76.1%
